A selection: hits, their analogues and other compounds. The true share with any hit is near 6.6%.
RGS4 inhibitor = blocks human RGS4-accelerated GTP hydrolysis; AID 504845; Transcreener GDP fluorescence polarization, RGS4-accelerated GTP hydrolysis; hit rate 0.039% among 390,000; P49798; Potency, µM (series often up to 114 µM), for the others: at the highest dose activity change, negative = inhibition, most hits filed as inhibitors; also: % is scaled to controls: 0 for no effect and ±100 for the full control effect; nearly all actives have a fitted effect of over 75% in size
Target sequence (P49798 whole entry, looked up): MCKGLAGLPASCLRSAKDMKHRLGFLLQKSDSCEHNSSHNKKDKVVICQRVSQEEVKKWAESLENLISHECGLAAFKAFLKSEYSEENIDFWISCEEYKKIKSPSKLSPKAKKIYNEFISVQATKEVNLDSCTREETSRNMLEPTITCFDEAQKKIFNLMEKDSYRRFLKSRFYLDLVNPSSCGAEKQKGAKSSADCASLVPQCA
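MLSMR compounds (23 nl, pin-transferred) preincubated 10 min at room temperature with a 500nM (2x) first reagent, then RGS4 at 900nM (2x) plus Transcreener GDP mix added; fluorescence polarization (620/688 nm) read before and after 90 min at 30 °C.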
KB-V1 cytotox = KB-V1 MDR subline cytotoxicity | Potency, µM (top dose mostly 46.1 µM), actives largely listed as cytotoxic | KB-V1 MDR cells viability, CellTiter-Glo, 72 h | hit rate 3.4% among 400,000 | AID 1347076; also: % is scaled to controls: 0 for no effect and ±100 for the full control effect; nearly all actives have a fitted effect of over 60% in size
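Compound-treated KB-V1 multidrug-resistant cells, 72 h, 37 degrees C; viability by CellTiter-Glo. Fitted qHTS curves give the values.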
SW480 rereplic = inducers of DNA re-replication in SW480 colon cancer cells | hit rate 1.8% among 340,000 | SW480 DNA re-replication, Hoechst DNA content imaging, 48 h | Potency, µM (series often up to 46.1 µM), without a hit: at the highest dose re-replication activation, actives largely listed as activators; also: % of control where 0% means no effect; nearly all actives have a fitted effect of over 55% in size
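Quantitative HTS format with DMSO vehicle controls; 48 hr drug incubation at 37 C, then 40 min Hoechst staining and scanning imager measurement at 405 nm excitation.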
PTAP TSG101 blk = blocks PTAP/TSG101 interaction to inhibit HIV-1 budding | Fluorescence polarization, FITC-PTAP peptide / Tsg101 binding | Potency, µM (series often up to 115 µM), for inactives: at the top dose activity change, negative = inhibition, usual class: inhibitors | 340,000 tested, under 10 active | AID 493005; active = well fitted inhibition curve with a large enough effect in the main read-out, with a control signal flat, not every such curve was filed as active; inconclusive = small, poorly fitted or top-dose-only effect, or effect the other way, or a change in a side signal; inactive = no such curve, though single readings can be large or run the other way; also: % of control where 0% means no effect
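FP read-out: FITC-PTAP peptide, 50 nM final, binding Tsg101 binding domain, 10 uM final; 20 min, r.t.; 10 mM HEPES pH 7.5, 0.15 M NaCl, 0.01% Tween 20, 3 mM EDTA, 0.1 mM TCEP.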
KB-3-1 cytotox = kills parental KB-3-1 adenocarcinoma cells; KB-3-1 viability, CellTiter-Glo ATP luminescence, 72 h; Potency, µM (titrated, usually from 46.1 µM), hits mostly cytotoxic; hit rate 1.4% among 400,000; AID 1347075; also: % is scaled to controls: 0 for no effect and ±100 for the full control effect; nearly all actives have a fitted effect of over 60% in size
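Cytotoxicity measured as CellTiter-Glo luminescence after 72 h at 37 C. Compound titrations were pinned onto drug-naive KB-3-1 parental adenocarcinoma cells grown in DMEM with 10% FBS, and normalized data fitted to concentration-response curves.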
MCF10A rereplic = induces DNA re-replication in MCF 10a normal breast cells | MCF 10A DNA re-replication, Hoechst nuclear intensity, 48 h | AID 624296 | Potency, µM (titrated, usually from 46.1 µM), inactives show at the top dose activity, positive = re-replication, usual class: activators | hit rate 2.9% among 350,000; also: % of control where 0% means no effect; nearly all actives have a fitted effect of over 50% in size
The depositor's hits bear a star; ! = not confirmed by another sample; [ ] = dose if it differs, or a comment. Unless noted, calls follow the shape of the dose curve; as a rule, active = well fitted curve in the direction sought with a large enough effect; inconclusive = small, poorly fitted or top-dose-only effect, or another doubt; inactive = no such curve, though single readings can be large; an effect the other way counts as inactive or inconclusive. Potency is read from the fitted curve at half-maximal effect.

Results for CC(C)OC(=O)c1cc2c(ccn2C)n1CC(=O)N(Cc1ccccc1)c1ccc(F)cc1 ?
RGS4 inhibitor: -16.2%; KB-V1 cytotox: inactive; SW480 rereplic: inconclusive; PTAP TSG101 blk: -3.0%; KB-3-1 cytotox: inactive; MCF10A rereplic: 6.51µM*

How did Cc1ccc(-n2ncc3c(SCc4ccccn4)ncnc32)c(C)c1 do in these assays?
RGS4 inhibitor: 23.4%; KB-V1 cytotox: 8.2µM*; SW480 rereplic: 13.0%; PTAP TSG101 blk: 0.7%; KB-3-1 cytotox: inconclusive; MCF10A rereplic: inconclusive

How did COc1ccc2c(c1)OC[C@H]1[C@H]2N2C(=O)c3cc(C)ccc3NC(=O)[C@@]2(C)[C@H]1c1ccccc1 do in these assays?
RGS4 inhibitor: 9.0%; KB-V1 cytotox: inactive; SW480 rereplic: 10.3µM*; PTAP TSG101 blk: -5.2%; KB-3-1 cytotox: inactive; MCF10A rereplic: inconclusive

Results for CCOC(=O)N/N=C/c1cn(CCCOc2ccc(C)cc2)c2ccccc12 ?
RGS4 inhibitor: 6.0%; KB-V1 cytotox: 20.6µM*; SW480 rereplic: inconclusive; PTAP TSG101 blk: -0.6%; KB-3-1 cytotox: inconclusive; MCF10A rereplic: 10.1%

How did CSc1nnc(-c2ccccc2)o1 do in these assays?
RGS4 inhibitor: 20.5%; KB-V1 cytotox: inactive; SW480 rereplic: -2.7%; PTAP TSG101 blk: -6.1%; KB-3-1 cytotox: inactive; MCF10A rereplic: -1.3%

How did COc1ccc(OCc2nnc3n2N=C(c2ccccc2)CS3)cc1 do in these assays?
KB-V1 cytotox: inactive; KB-3-1 cytotox: inactive

Results for N#CC(=C(O)COC(=O)c1ccc2c(c1)OCCO2)c1nc2ccccc2[nH]1 ?
RGS4 inhibitor: -1.8%; KB-V1 cytotox: inactive; SW480 rereplic: inconclusive; PTAP TSG101 blk: 2.8%; KB-3-1 cytotox: inactive; MCF10A rereplic: inconclusive

What do the screens show for `CCc1nc(N2CCN(C(=O)c3ccco3)CC2)c2oc3ccccc3c2n1`?
RGS4 inhibitor: 0.1%; KB-V1 cytotox: 20.6µM*; SW480 rereplic: 11.6µM*; PTAP TSG101 blk: -8.1%; KB-3-1 cytotox: inactive; MCF10A rereplic: inconclusive

Results for COc1ccc(CN(C)S(=O)(=O)c2c(C)noc2C)cc1OC ?
RGS4 inhibitor: 21.5%; KB-V1 cytotox: 18.4µM*; SW480 rereplic: -2.4%; PTAP TSG101 blk: -1.7%; KB-3-1 cytotox: inactive; MCF10A rereplic: 2.8%

How did CN(C)c1ccc(C(=C2C=CC(=[N+](C)C)C=C2)c2ccc(N(C)C)cc2)cc1 do in these assays?
KB-V1 cytotox: inactive; SW480 rereplic: inconclusive; KB-3-1 cytotox: 2.59µM*; MCF10A rereplic: 3.4%

How did O=C(Nc1ccc(Cl)c(Cl)c1)c1cc(S(=O)(=O)N2CCN(c3cccc(Cl)c3)CC2)ccc1F do in these assays?
RGS4 inhibitor: -12.0%; KB-V1 cytotox: inactive; KB-3-1 cytotox: inactive

How did COc1ccc(N=CC=C2OC(C)(C)C(C)(C)O2)cc1OC do in these assays?
RGS4 inhibitor: -41.3%; KB-V1 cytotox: inactive; SW480 rereplic: -25.0%; PTAP TSG101 blk: -3.8%; KB-3-1 cytotox: inactive; MCF10A rereplic: 9.0%

How did O=C(c1ccc(Cl)cc1)N1CCc2c([nH]c3ccccc23)C1C(F)(F)F (stereo not given) do in these assays?
RGS4 inhibitor: 24.2%; KB-V1 cytotox: inactive; SW480 rereplic: 14.1%; PTAP TSG101 blk: 0.1%; KB-3-1 cytotox: inactive; MCF10A rereplic: inconclusive

What do the screens show for `Cc1ccc(N=CC=C2OC(C)(C)C(C)(C)O2)cc1`?
RGS4 inhibitor: -51.3%; KB-V1 cytotox: inactive; SW480 rereplic: 0.82µM*; PTAP TSG101 blk: 3.0%; KB-3-1 cytotox: inconclusive; MCF10A rereplic: 16.4µM*

Results for Cc1cc(C)c2c(c1)/C(=c1/sc3n(c1=O)CN(c1ccccc1)CN=3)C(=O)N2 ?
RGS4 inhibitor: -24.8%; KB-V1 cytotox: 16.4µM*; SW480 rereplic: -17.4%; PTAP TSG101 blk: -2.2%; KB-3-1 cytotox: inconclusive; MCF10A rereplic: -6.7%

How did CC(=O)NC(CCc1ccc(Cl)c(Cl)c1)c1cccc(O)c(=O)c1 (stereo not given) do in these assays?
KB-V1 cytotox: 8.2µM*; KB-3-1 cytotox: inconclusive

How did COC(=O)c1ccccc1NC(=O)C1CC(=O)N(c2ccc(C)c(C)c2)C1 (stereo not given) do in these assays?
RGS4 inhibitor: -18.9%; KB-V1 cytotox: 20.6µM*; SW480 rereplic: 86.7%; PTAP TSG101 blk: -8.4%; KB-3-1 cytotox: inactive; MCF10A rereplic: inconclusive

What do the screens show for `O=C(Nc1cccc(O)c1)c1noc2c1CCc1ccccc1-2`?
RGS4 inhibitor: -4.7%; KB-V1 cytotox: 23.1µM*!; SW480 rereplic: 3.3%; PTAP TSG101 blk: -5.4%; KB-3-1 cytotox: inactive; MCF10A rereplic: -1.3%

What do the screens show for `CCOc1ccc2[nH]c3c(NCCC(C)C)ncnc3c2c1`?
RGS4 inhibitor: -3.6%; KB-V1 cytotox: inactive; SW480 rereplic: inconclusive; PTAP TSG101 blk: -3.0%; KB-3-1 cytotox: inconclusive; MCF10A rereplic: 11.6µM*

Results for CCOc1ccccc1NC(=O)Cn1nnc(C(=O)NCc2ccc3c(c2)OCO3)c1N ?
RGS4 inhibitor: -2.8%; KB-V1 cytotox: inconclusive; SW480 rereplic: inconclusive; PTAP TSG101 blk: -3.0%; KB-3-1 cytotox: 9.2µM*; MCF10A rereplic: 4.61µM*

Assay outcomes from PubChem.
